About 2,000 (36%) of roughly 5,500 compounds were called active. Roughly 18% stayed inconclusive and do not appear here. Cut-off read from the data, not from the text of the source: active = normalized growth mostly below about 0.91 (no sharp cut-off); inconclusive = no clear call, values can overlap the other calls; inactive = mostly above about 0.92. This is one part of the list.
Experiment: chemical genetic growth profiling, strain panel (AID 1159580);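 note: tested at 20 µM; growth read once vehicle control cultures reached saturation at 30 °C; 1 = growth at the plate median or of vehicle wells; lower values mean less growth of the strain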
Settings: S. cerevisiae deletion strains, growth OD
[1] = locus YDL101C, strain DUN1, hits give low values
[2] = locus YHR030C, strain SLT2, hits give low values

Measured: normalized growth

OC(CN1CCN(c2nc3ccc(Cl)cc3s2)CC1)Cn1ccc2ccccc21 (stereo not given)
inactive: locus YAR019C, strain CDC15, hits give low values 1 | locus YBL105C, strain PKC1, hits give low values 0.99 | locus YBR135W, strain CKS1, hits give low values 0.991 | locus YBR136W, strain MEC1, hits give low values 0.996 | locus YBR160W, strain CDC28, hits give low values 0.985 | locus YDL017W, strain CDC7, hits give low values 0.996 | locus YDL028C, strain MPS1, hits give low values 0.99 | [1] 0.989 | locus YDL108W, strain KIN28, hits give low values 0.986 | locus YDL132W, strain cdc53, hits give low values 1 | locus YDL214C, strain PRR2, hits give low values 0.92 | locus YDR052C, strain DBF4, hits give low values 1 | locus YDR054C, strain cdc34, hits give low values 0.996 | locus YDR226W, strain ADK1, hits give low values 0.99 | locus YDR477W, strain SNF1, hits give low values 0.935 | locus YER123W, strain YCK3, hits give low values 0.903 | locus YER133W, strain GLC7, hits give low values 0.93 | locus YFL009W, strain cdc4, hits give low values 0.993 | locus YFL029C, strain CAK1, hits give low values 0.989 | locus YFR003C, strain YPI1, hits give low values 0.992 | locus YFR019W, strain FAB1, hits give low values 0.935 | locus YFR028C, strain CDC14, hits give low values 0.995 | locus YGR040W, strain KSS1, hits give low values 0.934 | locus YGR052W, strain FMP48, hits give low values 1.02 | locus YGR092W, strain DBF2, hits give low values 0.96 | [2] 0.864 | locus YHR079C, strain IRE1, hits give low values 0.955 | locus YHR082C, strain KSP1, hits give low values 1.05 | locus YHR205W, strain SCH9, hits give low values 0.97 | locus YIL147C, strain SLN1, hits give low values 0.999 | locus YJL095W, strain BCK1, hits give low values 0.954 | locus YJL128C, strain PBS2, hits give low values 0.942 | locus YJL157C, strain FAR1, hits give low values 0.924 | locus YJR016C, strain ILV3, hits give low values 0.991 | locus YJR066W, strain TOR1 (second series), hits give low values 0.875 | locus YJR066W, strain TOR1, hits give low values 0.991 | locus YKL048C, strain ELM1, hits give low values 0.981 | locus YKL067W, strain YNK1, hits give low values 0.924 | locus YKL101W, strain HSL1, hits give low values 0.942 | locus YKL193C, strain SDS22, hits give low values 0.994 | locus YKL203C, strain TOR2, hits give low values 0.981 | locus YLR113W, strain HOG1, hits give low values 0.864 | locus YLR133W, strain CKI1, hits give low values 0.942 | locus YLR403W, strain SFP1, hits give low values 0.926 | locus YML070W, strain DAK1, hits give low values 0.927 | locus YMR001C, strain CDC5, hits give low values 0.988 | locus YMR205C, strain PFK2 (second series), hits give low values 0.948 | locus YMR277W, strain FCP1, hits give low values 1 | locus YNL006W, strain LST8, hits give low values 0.985 | locus YNL020C, strain ARK1, hits give low values 0.942 | locus YNL161W, strain CBK1, hits give low values 0.982 | locus YNL183C, strain NPR1, hits give low values 1 | locus YNL207W, strain RIO2, hits give low values 1 | locus YNL222W, strain SSU72, hits give low values 0.999 | locus YNL307C, strain MCK1 (second series), hits give low values 0.935 | locus YOL078W, strain AVO1, hits give low values 0.976 | locus YOL136C, strain PFK27, hits give low values 0.912 | locus YOR061W, strain CKA2, hits give low values 0.952 | locus YOR119C, strain RIO1, hits give low values 1.01 | locus YOR231W, strain MKK1, hits give low values 0.947 | locus YOR329C, strain SCD5, hits give low values 0.986 | locus YPL031C, strain PHO85, hits give low values 0.938 | locus YPL153C, strain RAD53, hits give low values 0.959 | locus YPL204W, strain HRR25, hits give low values 0.895 | locus YPL209C, strain IPL1, hits give low values 0.989 | locus YPL256C, strain CLN2, hits give low values 0.938 | locus YPR025C, strain CCL1, hits give low values 0.99 | locus YPR106W, strain ISR1, hits give low values 0.991 | locus YPR111W, strain DBF20, hits give low values 0.967 | strain NNK1, hits give low values 0.974 | strain TSCII, hits give low values 0.995

OC(CN1CCN(c2nc3ccc(Cl)cc3s2)CC1)CN1CCCN(c2ncc(C(F)(F)F)cc2Cl)CC1 (stereo not given)
active: locus YDL134C, strain PPH21, hits give low values 0.0459 | locus YEL061C, strain CIN8, hits give low values 0.0536 | [2] 0.068 | locus YKL190W, strain CNB1, hits give low values 0.0453 | locus YLR039C, strain RIC1, hits give low values 0.0605 | locus YLR085C, strain ARP6, hits give low values 0.0639 | locus YLR262C, strain YPT6, hits give low values 0.0604 | locus YML094W, strain GIM5, hits give low values 0.0664 | locus YNL298W, strain CLA4 (second series), hits give low values 0.0802 | locus YNR030W, strain Alg12, hits give low values 0.0638 | locus YOL006C, strain TOP1, hits give low values 0.0656 | locus YPL241C, strain CIN2, hits give low values 0.0618 | locus YPR135W, strain CTF4, hits give low values 0.16
inactive: locus YAL013W, strain DEP1, hits give low values 1 | locus YBR229C, strain ROT2, hits give low values 0.943 | locus YCL061C, strain MRC1, hits give low values 0.997 | [1] 1.03 | locus YDR150W, strain NUM1, hits give low values 0.942 | locus YGR078C, strain PAC10, hits give low values 1.02 | locus YHR087W, strain rtc3, hits give low values 0.952 | locus YJL187C, strain SWE1, hits give low values 0.995 | locus YJR043C, strain POL32, hits give low values 1.02 | locus YJR075W, strain HOC1, hits give low values 1.01 | locus YLR058C, strain SHM2 (second series), hits give low values 0.999 | locus YMR219W, strain ESC1, hits give low values 1.01 | locus YMR263W, strain SAP30, hits give low values 1.02 | locus YNL153C, strain GIM3, hits give low values 1 | locus YNL322C, strain KRE1, hits give low values 1.03 | locus YPL055C, strain LGE1, hits give low values 0.985
